Records with an inconclusive call do not appear. More than one record can exist for a structure, and the calls need not agree. Activity calls are given as the source filed them. How the source made its calls, unless noted: active means hit-call score of the fitted dose curve at least 0.9, where 1 is the maximum; inconclusive means response in the unintended direction; inactive means score below 0.9.
Experiments:
[1] = target: Retinoic acid receptor alpha (Homo sapiens) (UniProt P10276); assay: ATG_DR5_RAR_CIS: Attagene CIS-FACTORIAL HepG2 Assay for human Retinoic Acid Receptor Alpha (RARE), DR5 submotif (AID 2282934; active means hit-call score of the fitted dose curve at least 0.9, where 1 is the maximum; inactive means score below 0.9); details: HepG2 Attagene cis-factorial RARE DR5 reporter, mRNA; actives raise or lower the signal
Sequence of Retinoic acid receptor alpha (Homo sapiens) (P10276 whole entry, looked up): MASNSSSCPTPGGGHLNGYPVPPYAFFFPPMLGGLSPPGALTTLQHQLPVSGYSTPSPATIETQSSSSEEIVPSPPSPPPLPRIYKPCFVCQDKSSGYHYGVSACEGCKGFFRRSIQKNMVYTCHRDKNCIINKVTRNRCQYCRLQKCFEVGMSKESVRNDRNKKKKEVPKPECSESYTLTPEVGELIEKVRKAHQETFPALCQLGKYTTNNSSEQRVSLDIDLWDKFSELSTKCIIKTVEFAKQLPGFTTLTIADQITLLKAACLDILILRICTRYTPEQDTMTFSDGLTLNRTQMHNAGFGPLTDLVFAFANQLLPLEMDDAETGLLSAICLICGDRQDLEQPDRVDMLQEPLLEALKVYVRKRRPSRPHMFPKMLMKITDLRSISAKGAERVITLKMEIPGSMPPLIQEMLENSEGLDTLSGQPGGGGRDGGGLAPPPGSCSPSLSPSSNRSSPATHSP
In short: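 Transfected HepG2 reporter cells are exposed to chemicals for 24 h. Then RNA is extracted and the DR5 element reporter transcript is measured by RT-PCR and capillary electrophoresis, with bidirectional curve fitting relative to DMSO.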

[2] = ATG_GRE_CIS: Attagene CIS-FACTORIAL HepG2 Assay for human Glucocorticoid Response Elements (GRE) (AID 2282947; active means hit-call score of the fitted dose curve at least 0.9, where 1 is the maximum; inactive means score below 0.9); details: HepG2 GRE cis-reporter, Attagene multiplex mRNA; actives raise or lower the signal
In short: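 Cells (HepG2) bearing transfected cis-promoter reporter transcription units were treated with chemical for 24 hours. Reporter mRNA was measured via RT-PCR with capillary electrophoresis, and activity was fitted in both directions relative to DMSO.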

[3] = ATG_PPRE_CIS: Attagene CIS-FACTORIAL HepG2 Assay for human Peroxisome Proliferator-activated Response Element (PPRE) (AID 2282958; active means hit-call score of the fitted dose curve at least 0.9, where 1 is the maximum; inactive means score below 0.9); details: HepG2 PPRE cis-element reporter, Attagene transcription factor profiling; actives raise or lower the signal
In short: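 Read-out: fluorescent reporter mRNA fragments resolved by capillary electrophoresis after RT-PCR. HepG2 cells carried transiently transfected PPRE-driven cis reporter constructs and were dosed for 24 h; gain or loss of signal fitted relative to DMSO.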

[4] = ATG_VDRE_CIS: Attagene CIS-FACTORIAL HepG2 Assay for human Vitamin D Receptor Element (VDRE) (AID 2282968; active means hit-call score of the fitted dose curve at least 0.9, where 1 is the maximum; inactive means score below 0.9); details: HepG2 VDRE cis-reporter transcription, actives raise or lower the signal
In short: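 Steps: transfect HepG2 with multiple reporter transcription units; dose chemicals 24 h; isolate RNA; RT-PCR; label with 6-FAM primer extension; HpaI digest; capillary electrophoresis. Curves fitted both directions against DMSO.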

[5] = ATG_M_19_TRANS: Attagene TRANS-FACTORIAL HepG2 Assay for M19 Transcription Factor (Internal Marker) (AID 2282974); details: HepG2 Attagene TRANS-FACTORIAL M19 internal marker reporter
In short: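 24 h chemical exposure of transiently transfected HepG2 (MRTU library). RNA → oligo(dT) RT → PCR → 6-FAM labelling → HpaI cut → CE fluorescence. Positive-direction fit vs DMSO baseline; background internal-marker readout.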

[6] = target: Estrogen-related receptor gamma (Homo sapiens) (UniProt P62508); assay: ATG_ERRg_TRANS: Attagene TRANS-FACTORIAL HepG2 Assay for human Estrogen-Related Receptor gamma (ERRg) (AID 2282977); details: HepG2 Attagene TRANS reporter, ERRg transactivation;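 further: hits increase reporter signal over DMSO so potencies reflect activators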
Sequence of Estrogen-related receptor gamma (Homo sapiens) (P62508 whole entry, looked up, the tested form may be a part): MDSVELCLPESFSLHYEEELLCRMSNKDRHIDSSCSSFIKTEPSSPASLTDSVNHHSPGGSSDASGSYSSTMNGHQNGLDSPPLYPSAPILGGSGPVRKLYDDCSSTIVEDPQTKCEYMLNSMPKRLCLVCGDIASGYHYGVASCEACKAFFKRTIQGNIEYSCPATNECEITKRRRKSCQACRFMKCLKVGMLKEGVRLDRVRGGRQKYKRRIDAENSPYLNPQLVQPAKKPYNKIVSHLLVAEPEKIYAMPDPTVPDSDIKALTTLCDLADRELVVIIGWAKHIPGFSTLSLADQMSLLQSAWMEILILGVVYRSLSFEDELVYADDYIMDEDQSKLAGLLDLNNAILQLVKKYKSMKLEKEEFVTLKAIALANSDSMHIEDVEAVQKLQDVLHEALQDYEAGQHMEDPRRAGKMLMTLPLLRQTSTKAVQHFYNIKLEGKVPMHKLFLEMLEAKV
In short: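 Exogenous NR-Gal4 chimera activity measured as reporter transcript induction after 24 h in transiently transfected HepG2 cells. RNA reverse-transcribed, PCR-amplified, 6-FAM-labelled and resolved by capillary electrophoresis; increase over DMSO baseline.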

[7] = target: Oxysterols receptor LXR-alpha (Homo sapiens) (UniProt Q13133); assay: ATG_LXRa_TRANS: Attagene TRANS-FACTORIAL HepG2 Assay for human Liver X Receptor alpha (LXRa) (AID 2282980); details: HepG2 Attagene TRANS reporter, LXRa transactivation
Sequence of Oxysterols receptor LXR-alpha (Homo sapiens) (Q13133 whole entry, looked up, the tested form may be a part): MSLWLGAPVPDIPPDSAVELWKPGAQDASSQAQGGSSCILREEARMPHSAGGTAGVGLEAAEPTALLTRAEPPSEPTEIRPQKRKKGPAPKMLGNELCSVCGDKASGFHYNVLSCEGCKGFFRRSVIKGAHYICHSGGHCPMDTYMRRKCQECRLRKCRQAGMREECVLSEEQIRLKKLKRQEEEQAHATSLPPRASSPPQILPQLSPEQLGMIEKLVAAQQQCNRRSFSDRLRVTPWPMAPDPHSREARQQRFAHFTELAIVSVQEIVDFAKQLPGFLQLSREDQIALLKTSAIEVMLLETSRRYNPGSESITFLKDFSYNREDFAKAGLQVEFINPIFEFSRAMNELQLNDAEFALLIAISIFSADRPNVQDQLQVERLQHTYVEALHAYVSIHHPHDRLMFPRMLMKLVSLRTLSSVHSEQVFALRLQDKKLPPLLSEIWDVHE
In short: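 HepG2 cells transiently transfected with GAL4-UAS reporter units for chimeric NR-Gal4 proteins, exposed to chemicals for 24 h. Reporter mRNA quantified by RT-PCR and capillary electrophoresis; gain of signal fitted relative to DMSO.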

[8] = target: Oxysterols receptor LXR-beta (Homo sapiens) (UniProt P55055); assay: ATG_LXRb_TRANS: Attagene TRANS-FACTORIAL HepG2 Assay for human Liver X Receptor beta (LXRb) (AID 2282981); details: HepG2 Attagene TRANS GAL4-LXRb reporter, mRNA
Sequence of Oxysterols receptor LXR-beta (Homo sapiens) (P55055 whole entry, looked up, the tested form may be a part): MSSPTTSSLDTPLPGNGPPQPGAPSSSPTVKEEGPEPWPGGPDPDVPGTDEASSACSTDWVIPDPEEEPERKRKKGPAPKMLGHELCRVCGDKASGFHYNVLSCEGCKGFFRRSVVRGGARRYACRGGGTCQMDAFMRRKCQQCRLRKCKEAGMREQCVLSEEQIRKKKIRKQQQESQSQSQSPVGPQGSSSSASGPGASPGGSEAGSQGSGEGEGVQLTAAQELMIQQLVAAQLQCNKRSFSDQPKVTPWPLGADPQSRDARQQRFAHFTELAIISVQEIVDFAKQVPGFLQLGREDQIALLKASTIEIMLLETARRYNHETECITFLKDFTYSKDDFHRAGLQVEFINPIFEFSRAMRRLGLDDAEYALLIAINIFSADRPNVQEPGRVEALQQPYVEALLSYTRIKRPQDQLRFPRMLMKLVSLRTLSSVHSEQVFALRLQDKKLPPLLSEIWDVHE
In short: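 Measures induction of a Gal4-driven reporter transcript in HepG2 cells expressing an exogenous LXRb-Gal4 fusion. Cells are exposed to compound for 24 h before RNA isolation and RT-PCR with capillary electrophoresis detection.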

[9] = target: human Peroxisome Proliferator-activated Receptor delta (PPARd), PPARD (gene 5467) (UniProt Q03181); assay: ATG_PPARd_TRANS: Attagene TRANS-FACTORIAL HepG2 Assay for human Peroxisome Proliferator-activated Receptor delta (PPARd) (AID 2283002)
Sequence of human Peroxisome Proliferator-activated Receptor delta (PPARd), PPARD (gene 5467) (Q03181 whole entry, looked up, the tested form may be a part): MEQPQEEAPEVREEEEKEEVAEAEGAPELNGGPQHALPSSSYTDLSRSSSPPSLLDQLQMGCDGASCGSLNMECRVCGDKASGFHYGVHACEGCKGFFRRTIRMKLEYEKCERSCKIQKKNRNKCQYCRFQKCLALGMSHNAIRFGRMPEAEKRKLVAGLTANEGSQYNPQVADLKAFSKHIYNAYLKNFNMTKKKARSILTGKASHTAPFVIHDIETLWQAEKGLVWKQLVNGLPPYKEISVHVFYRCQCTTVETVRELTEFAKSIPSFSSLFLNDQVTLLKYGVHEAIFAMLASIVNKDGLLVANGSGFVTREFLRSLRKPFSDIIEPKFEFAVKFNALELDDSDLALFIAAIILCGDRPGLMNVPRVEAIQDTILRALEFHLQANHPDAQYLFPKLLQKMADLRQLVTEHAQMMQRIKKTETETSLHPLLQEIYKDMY
In short: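 Measured quantity: GAL4-UAS reporter transcript induction in HepG2 after 24 h chemical dosing, with NR-Gal4 chimeras supplied by transient transfection. Detection by RT-PCR and capillary electrophoresis; upward fit against DMSO.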

[10] = target: human Vitamin D Receptor (VDR), VDR (gene 7421) (UniProt P11473); assay: ATG_VDR_TRANS: Attagene TRANS-FACTORIAL HepG2 Assay for human Vitamin D Receptor (VDR) (AID 2283022)
Sequence of human Vitamin D Receptor (VDR), VDR (gene 7421) (P11473 whole entry, looked up, the tested form may be a part): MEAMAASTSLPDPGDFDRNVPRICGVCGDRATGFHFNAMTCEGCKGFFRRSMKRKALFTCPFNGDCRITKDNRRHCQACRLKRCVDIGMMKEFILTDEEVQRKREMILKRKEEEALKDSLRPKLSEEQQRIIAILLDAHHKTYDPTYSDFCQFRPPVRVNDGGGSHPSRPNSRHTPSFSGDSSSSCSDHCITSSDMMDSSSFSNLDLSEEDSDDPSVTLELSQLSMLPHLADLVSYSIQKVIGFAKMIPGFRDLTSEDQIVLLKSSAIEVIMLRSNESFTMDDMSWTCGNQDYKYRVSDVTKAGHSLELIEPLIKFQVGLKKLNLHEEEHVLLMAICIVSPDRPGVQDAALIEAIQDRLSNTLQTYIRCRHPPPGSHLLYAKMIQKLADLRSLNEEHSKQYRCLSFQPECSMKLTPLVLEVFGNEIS
In short: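 HepG2 cells were transiently transfected with GAL4-UAS reporter units and a chimeric VDR-Gal4 construct, then dosed for 24 hours. Reporter mRNA was quantified by RT-PCR, fluorescent labeling, HpaI digestion and capillary electrophoresis; gain of signal analysed vs DMSO.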

[11] = TOX21_p53_BLA_p3_viability: Viability Assessment in the Tox21 HCT-116 p53 Agonism Beta-lactamase Assay, Phase 3 (AID 2283593);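 further: cells exposed to compound for 16 h before reading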
In short: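 HCT-116 cells (4000/well) rested 5 h at 37C, then got DMSO compounds by pin tool (217-fold dilution) for 16 h at 37C, 5% CO2. After the bla read, CellTiter-Glo was added and luminescence read at 30 min, room temperature.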

[12] = ATG_PBREM_CIS: Attagene CIS-FACTORIAL HepG2 Assay for human Phenobarbital-responsive Enhancer Module (PBREM) (AID 2282955; active means hit-call score of the fitted dose curve at least 0.9, where 1 is the maximum; inactive means score below 0.9); details: HepG2 PBREM cis-reporter, Attagene multiplexed transcription; actives raise or lower the signal
In short: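 Reporter mRNA read by RT-PCR, 6-FAM primer extension, HpaI digestion and capillary electrophoresis. Transfected HepG2 cells, 24 h compound exposure. Gain or loss of signal fitted bidirectionally relative to DMSO baseline.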

[13] = target: Nuclear receptor subfamily 1 group I member 3 (Homo sapiens) (UniProt Q14994); assay: ATG_CAR_TRANS: Attagene TRANS-FACTORIAL HepG2 Assay for human Constitutive Androstane Receptor (CAR) (AID 2282969); details: HepG2 Attagene TRANS-FACTORIAL CAR reporter;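 further: activators raise reporter mRNA above DMSO so AC50 marks induction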
Sequence of Nuclear receptor subfamily 1 group I member 3 (Homo sapiens) (Q14994 whole entry, looked up, the tested form may be a part): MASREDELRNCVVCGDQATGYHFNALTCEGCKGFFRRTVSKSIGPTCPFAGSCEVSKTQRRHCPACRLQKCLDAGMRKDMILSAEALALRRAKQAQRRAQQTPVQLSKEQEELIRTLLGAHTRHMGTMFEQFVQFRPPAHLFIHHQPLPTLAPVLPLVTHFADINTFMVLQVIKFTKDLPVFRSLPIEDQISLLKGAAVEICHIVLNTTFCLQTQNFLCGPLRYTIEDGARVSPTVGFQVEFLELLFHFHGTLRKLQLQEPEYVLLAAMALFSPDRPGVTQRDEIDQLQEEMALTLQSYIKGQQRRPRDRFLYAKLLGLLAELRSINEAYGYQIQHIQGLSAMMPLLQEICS
In short: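 Steps: transient transfection of HepG2 with multiple GAL4-UAS reporter units; 24 h compound incubation; RNA isolation, RT-PCR, 6-FAM primer extension, HpaI digest; capillary electrophoresis. Gain-of-signal relative to DMSO negative control.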

[14] = target: Glucocorticoid receptor (Homo sapiens) (UniProt P04150); assay: ATG_GR_TRANS: Attagene TRANS-FACTORIAL HepG2 Assay for human Glucocorticoid Receptor (GR) (AID 2282978); details: HepG2 Attagene TRANS GR reporter, mRNA transcription;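 further: activators score as hits since higher reporter transcript over DMSO is fitted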
Sequence of Glucocorticoid receptor (Homo sapiens) (P04150 whole entry, looked up, the tested form may be a part): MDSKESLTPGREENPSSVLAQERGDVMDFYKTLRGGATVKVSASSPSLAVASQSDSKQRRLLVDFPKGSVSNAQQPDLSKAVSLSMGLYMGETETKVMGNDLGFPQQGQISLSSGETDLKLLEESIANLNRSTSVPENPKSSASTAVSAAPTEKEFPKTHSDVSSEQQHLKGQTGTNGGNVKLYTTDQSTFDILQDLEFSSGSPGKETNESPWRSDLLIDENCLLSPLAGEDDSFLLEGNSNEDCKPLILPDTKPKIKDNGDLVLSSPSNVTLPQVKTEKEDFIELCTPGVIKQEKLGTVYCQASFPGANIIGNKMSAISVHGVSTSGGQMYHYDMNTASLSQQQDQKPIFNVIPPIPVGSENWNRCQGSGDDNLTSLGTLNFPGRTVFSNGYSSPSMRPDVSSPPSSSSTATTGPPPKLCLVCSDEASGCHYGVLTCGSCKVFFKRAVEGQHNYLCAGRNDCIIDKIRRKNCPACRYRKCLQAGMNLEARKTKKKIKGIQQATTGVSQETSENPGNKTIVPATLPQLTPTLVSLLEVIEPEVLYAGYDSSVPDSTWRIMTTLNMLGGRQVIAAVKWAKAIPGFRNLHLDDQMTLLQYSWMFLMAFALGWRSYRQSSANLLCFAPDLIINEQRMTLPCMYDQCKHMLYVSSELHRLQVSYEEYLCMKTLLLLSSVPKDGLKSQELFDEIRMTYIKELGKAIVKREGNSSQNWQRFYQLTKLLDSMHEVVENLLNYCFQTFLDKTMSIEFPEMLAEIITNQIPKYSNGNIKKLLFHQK
In short: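 Transient MRTU transfection of HepG2 (GAL4-UAS reporters, exogenous NR-GAL4 chimeras), 24 h dosing. Readout: reporter transcript via RT-PCR + capillary electrophoresis fluorescence. Positive direction vs DMSO baseline.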

[15] = target: human Peroxisome Proliferator-activated Receptor alpha (PPARa), PPARA (gene 5465) (UniProt Q07869); assay: ATG_PPARa_TRANS: Attagene TRANS-FACTORIAL HepG2 Assay for human Peroxisome Proliferator-activated Receptor alpha (PPARa) (AID 2283001);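 on AC50: potency for gain of reporter signal over DMSO so agonist or activator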
Sequence of human Peroxisome Proliferator-activated Receptor alpha (PPARa), PPARA (gene 5465) (Q07869 whole entry, looked up): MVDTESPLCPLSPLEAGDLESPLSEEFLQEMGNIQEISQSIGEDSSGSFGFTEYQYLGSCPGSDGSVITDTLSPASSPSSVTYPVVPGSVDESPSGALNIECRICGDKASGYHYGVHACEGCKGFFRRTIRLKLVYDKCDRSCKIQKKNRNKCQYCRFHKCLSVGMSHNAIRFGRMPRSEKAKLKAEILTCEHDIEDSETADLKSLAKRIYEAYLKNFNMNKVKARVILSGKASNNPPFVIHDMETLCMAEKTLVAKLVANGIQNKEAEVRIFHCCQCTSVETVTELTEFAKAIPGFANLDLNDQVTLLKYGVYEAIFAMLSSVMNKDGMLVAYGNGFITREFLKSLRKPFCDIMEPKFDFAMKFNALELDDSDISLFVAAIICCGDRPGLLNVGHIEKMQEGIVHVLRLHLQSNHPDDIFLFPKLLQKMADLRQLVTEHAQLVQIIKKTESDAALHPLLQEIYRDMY
In short: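 Cells (HepG2) are transfected with multiple reporter transcription units, exposed to chemical for 24 h, then total RNA is reverse-transcribed and amplified. Labelled products are quantified by capillary electrophoresis; induction is referenced to DMSO.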

[16] = ACEA_ER_AUC_viability: ACEA Biosciences xCELLigence Real-Time Cell Analysis on Estrogen Receptor Agonism for Viability (AID 2283782);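 further: hit means loss of impedance signal meaning reduced cell growth or viability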
In short: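 Continuous-exposure impedance cell analysis uses T-47D cells in charcoal-stripped serum, eight 1:4 dilutions topping at 100 uM final, biological duplicate. Area under the growth curve at 80 h is fitted against DMSO baseline.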

[17] = ATG_M_06_TRANS: Attagene TRANS-FACTORIAL HepG2 Assay for M06 Transcription Factor (Internal Marker) (AID 2282983); details: HepG2 Attagene TRANS M06 internal marker reporter
In short: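 mRNA levels of a reporter transcript, quantified as FAM fluorescence on capillary electrophoresis, served as readout. HepG2 cells expressing exogenous GAL4-chimera reporter constructs were exposed for 24 h. Gain of signal over DMSO was evaluated.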

[18] = CCTE_Harrill_HTTr_Viability_MCF7: CCTE's 6-hour Cell Viability Assessment for the High-Throughput Transcriptomics (HTTr) Platform, in MCF-7 cells cultured in DMEM + 10% fetal bovine serum, Harrill Lab (AID 2284010; active means hit-call score of the fitted dose curve at least 0.9, where 1 is the maximum; inactive means score below 0.9)
In short: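 Propidium iodide exclusion, imaged by high-content analysis, gauged viability after a six-hour exposure across eight concentrations. Cells were MCF-7 grown in DMEM with 10% fetal bovine serum; fits run in both directions against DMSO.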

[19] = CCTE_Harrill_HTTr_Apoptosis_MCF7: CCTE's 6-hour Apoptosis Assessment for the High-Throughput Transcriptomics (HTTr) Platform, in MCF-7 cells cultured in DMEM + 10% fetal bovine serum, Harrill Lab (AID 2284011; active means hit-call score of the fitted dose curve at least 0.9, where 1 is the maximum; inactive means score below 0.9)
In short: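 MCF-7 cells in DMEM + 10% FBS exposed 6 h to chemicals over an eight-point dilution series. Caspase-3/7 activation imaged by high-content CellEvent Green staining; fitted bidirectionally versus DMSO.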

[20] = target: human RAR-related Orphan Receptor beta (RORb), RORB (gene 6096) (UniProt Q92753); assay: ATG_RORb_TRANS: Attagene TRANS-FACTORIAL HepG2 Assay for human RAR-related Orphan Receptor beta (RORb) (AID 2283010)
Sequence of human RAR-related Orphan Receptor beta (RORb), RORB (gene 6096) (Q92753 whole entry, looked up, the tested form may be a part): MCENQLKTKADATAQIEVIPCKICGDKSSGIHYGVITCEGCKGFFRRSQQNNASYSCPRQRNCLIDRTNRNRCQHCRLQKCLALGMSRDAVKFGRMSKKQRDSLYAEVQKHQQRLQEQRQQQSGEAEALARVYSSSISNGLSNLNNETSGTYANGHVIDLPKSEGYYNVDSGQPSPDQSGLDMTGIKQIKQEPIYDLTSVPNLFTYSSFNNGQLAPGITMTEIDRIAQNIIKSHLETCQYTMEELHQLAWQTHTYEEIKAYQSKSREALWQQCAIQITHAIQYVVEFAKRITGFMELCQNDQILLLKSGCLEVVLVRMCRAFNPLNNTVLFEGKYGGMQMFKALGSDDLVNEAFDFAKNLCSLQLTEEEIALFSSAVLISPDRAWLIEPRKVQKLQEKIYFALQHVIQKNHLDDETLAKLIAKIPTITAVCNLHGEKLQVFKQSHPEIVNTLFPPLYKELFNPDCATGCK
In short: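 Read-out is reporter mRNA induction, quantified by RT-PCR with fluorescent capillary electrophoresis, 24 h post-dose in transiently transfected HepG2 expressing exogenous NR-Gal4 chimera. Activity fitted upward versus DMSO.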

Measured: AC50

CN(C)Cc1cc(C(C)(C)C)c(O)c(C(C)(C)C)c1
inactive: [1] | [2] | [3] | [4] | [5] | [6] | [7] | [8] | [9] | [10] | [11]

CCCOCCC
inactive: [1] | [2] | [12] | [3] | [13] | [14] | [7] | [8] | [15] | [11] | [16]

Oc1ccc(Cl)cc1C1CCCC1
inactive: [1] | [12] | [3] | [7] | [8] | [17] | [9] | [11] | [18] | [19]
active: [15] 39.1 µM

CC1=C(CC(=O)O)c2cc(F)ccc2/C1=C\c1ccc(S(C)=O)cc1 (centres undefined)
active: [12] 26 µM
not listed: [1] | [4] | [6] | [8] | [10] | [14] | [16] | [17]
inactive: all other assays above

Cc1cc(C)c(S(=O)(=O)O)cc1N=Nc1cc(S(=O)(=O)O)c2ccccc2c1O
inactive: [3] | [4] | [13] | [7] | [8] | [15] | [10] | [11] | [16]

CCCC(=O)OC/C=C(\C)CCC=C(C)C
active: [16] 68.8 µM
inactive: [1] | [3] | [4] | [13] | [5] | [14] | [17] | [15] | [10]

CNC[C@H](O)[C@@H](O)[C@H](O)[C@H](O)CO
inactive: [1] | [12] | [4] | [17] | [15] | [20] | [10] | [11]

C=CCOC(=O)C(=C)C
inactive: [1] | [2] | [12] | [4] | [6] | [14] | [15] | [9] | [20] | [10] | [11]

CC(C)CC(=O)O
inactive: [1] | [3] | [13] | [14] | [20] | [10] | [11] | [16] | [18] | [19]

CC(C)(C)NC(=O)[C@@H]1CN(Cc2cccnc2)CCN1C[C@@H](O)C[C@@H](Cc1ccccc1)C(=O)N[C@H]1c2ccccc2C[C@H]1O
active: [14] 13.4 µM | [11] 43 µM
inactive: [2] | [4] | [13] | [5] | [7] | [8] | [9] | [10] | [11]

CCCN[C@H]1CCc2nc(N)sc2C1
inactive: [4] | [5] | [7] | [8] | [10] | [11]

O=C(c1ccccc1)c1ccccc1O
inactive: [1] | [12] | [4] | [13] | [6] | [14] | [15] | [10]
active: [16] 76.9 µM

Reference: PubChem BioAssay (EPA / NIEHS)
